# Where “and” joins values, the source holds several entries; their conditions need not be identical. Equal entries are not always repeated. The whole screen tested about 5,500 compounds, of which about 2,000 (36%) were called active. Roughly 18% stayed inconclusive and do not appear here. The list shows a part of the results. Unmarked numbers belong to inactive results. Rule as the data show it: active = normalized growth mostly below about 0.91 (no sharp cut-off); inconclusive = no clear call, values can overlap the other calls; inactive = mostly above about 0.92.
# Experiment: chemical genetic growth profiling, strain panel (AID 1159580);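 also: tested at 20 µM; growth read once vehicle control cultures reached saturation at 30 °C; 1 = growth at the plate median or of vehicle wells; lower values mean less growth of the strain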
# Details: S. cerevisiae deletion strains, growth OD
smiles,measurement,setting,value
CC(=O)OC[C@@]1(O)C[C@@]23CCC4c5ccoc5CC[C@]4(C)C2CC[C@@H]1C3 (some centres not stated),normalized growth,"locus YAL013W, strain DEP1, hits give low values",0.985
same,normalized growth,"locus YAL021C, strain ccr4, hits give low values",1.03
same,normalized growth,"locus YAL026C, strain drs2, hits give low values",0.901 (active)
same,normalized growth,"locus YAL030W, strain snc1, hits give low values",1.02
same,normalized growth,"locus YBL061C, strain skt5, hits give low values",0.988
same,normalized growth,"locus YBR009C, strain hhf1, hits give low values",0.97
same,normalized growth,"locus YBR021W, strain FUR4, hits give low values",0.964
same,normalized growth,"locus YBR023C, strain chs3, hits give low values",0.953
same,normalized growth,"locus YBR171W, strain sec66, hits give low values",0.986
same,normalized growth,"locus YBR229C, strain ROT2, hits give low values",0.998
same,normalized growth,"locus YBR231C, strain swc5, hits give low values",1.01
same,normalized growth,"locus YBR279W, strain paf1, hits give low values",1.02
same,normalized growth,"locus YCL011C, strain gbp2, hits give low values",0.998
same,normalized growth,"locus YCL016C, strain dcc1, hits give low values",0.975
same,normalized growth,"locus YCL029C, strain bik1, hits give low values",0.963
same,normalized growth,"locus YCL061C, strain MRC1, hits give low values",0.98
same,normalized growth,"locus YCL069W, strain vba3, hits give low values",1
same,normalized growth,"locus YCR088W, strain abp1, hits give low values",0.997
same,normalized growth,"locus YDL005C, strain med2, hits give low values",1.02
same,normalized growth,"locus YDL035C, strain GPR1, hits give low values",0.899
same,normalized growth,"locus YDL040C, strain nat1, hits give low values",1
same,normalized growth,"locus YDL074C, strain BRE1, hits give low values",0.88
same,normalized growth,"locus YDL101C, strain DUN1, hits give low values",0.986
same,normalized growth,"locus YDL134C, strain PPH21, hits give low values",0.973
same,normalized growth,"locus YDL185W, strain tfp1, hits give low values",0.968
same,normalized growth,"locus YDL192W, strain arf1, hits give low values",0.932
same,normalized growth,"locus YDR001C, strain nth1, hits give low values",1
same,normalized growth,"locus YDR069C, strain doa4, hits give low values",1.02
same,normalized growth,"locus YDR101C, strain arx1, hits give low values",0.965
same,normalized growth,"locus YDR137W, strain rgp1, hits give low values",0.805 (active)
same,normalized growth,"locus YDR150W, strain NUM1, hits give low values",0.948
same,normalized growth,"locus YDR159W, strain sac3, hits give low values",0.991
same,normalized growth,"locus YDR162C, strain NBP2, hits give low values",0.97
same,normalized growth,"locus YDR195W, strain ref2",0.993
same,normalized growth,"locus YDR297W, strain sur2, hits give low values",1.01
same,normalized growth,"locus YDR318W, strain mcm21, hits give low values",0.911 (active)
same,normalized growth,"locus YDR334W, strain swr1, hits give low values",1.01
same,normalized growth,"locus YDR335W, strain msn5, hits give low values",1
same,normalized growth,"locus YDR388W, hits give low values",0.977
same,normalized growth,"locus YDR392W, strain spt3, hits give low values",0.576 (active)
same,normalized growth,"locus YDR502C, strain sam2, hits give low values",0.956
same,normalized growth,"locus YEL003W, strain gim4, hits give low values",1
same,normalized growth,"locus YEL037C, strain rad23, hits give low values",0.992
same,normalized growth,"locus YEL061C, strain CIN8 (second series), hits give low values",1
same,normalized growth,"locus YEL061C, strain CIN8, hits give low values",0.986
same,normalized growth,"locus YER015W, strain faa2, hits give low values",1.01
same,normalized growth,"locus YER016W, strain bim1, hits give low values",0.996
same,normalized growth,"locus YER110C, hits give low values",0.95
same,normalized growth,"locus YER111C, strain swi4, hits give low values",0.995
same,normalized growth,"locus YER155C, strain BEM2 (second series), hits give low values",0.987
same,normalized growth,"locus YER155C, strain BEM2, hits give low values",0.972
same,normalized growth,"locus YER167W, strain BCK2, hits give low values",0.929
same,normalized growth,"locus YFR010W, strain ubp6, hits give low values",0.985
same,normalized growth,"locus YGL078C, strain dbp3, hits give low values",0.966
same,normalized growth,"locus YGL086W, strain mad1, hits give low values",0.931
same,normalized growth,"locus YGL167C, strain pmr1, hits give low values",1
same,normalized growth,"locus YGL173C, strain kem1, hits give low values",1.03
same,normalized growth,"locus YGL227W, strain vid30, hits give low values",1.01
same,normalized growth,"locus YGL240W, strain doc1, hits give low values",1
same,normalized growth,"locus YGL248W, strain PDE1, hits give low values",0.98
same,normalized growth,"locus YGL253W, strain hxk2, hits give low values",0.91 (active)
same,normalized growth,"locus YGR078C, strain PAC10, hits give low values",0.934
same,normalized growth,"locus YGR135W, strain pre9, hits give low values",0.95
same,normalized growth,"locus YGR229C, strain SMI1, hits give low values",0.804 (active)
same,normalized growth,"locus YGR252W, strain gcn5, hits give low values",0.912
same,normalized growth,"locus YHR013C, strain ard1, hits give low values",1.19 [resistant] (active)
same,normalized growth,"locus YHR027C, strain rpn1, hits give low values",1.01
same,normalized growth,"locus YHR030C, strain SLT2, hits give low values",0.943 and 0.867
same,normalized growth,"locus YHR079C, strain IRE1 (second series), hits give low values",0.924 (active)
same,normalized growth,"locus YHR079C, strain IRE1, hits give low values",0.918
same,normalized growth,"locus YHR094C, strain hxt1, hits give low values",0.96
same,normalized growth,"locus YHR129C, strain ARP1, hits give low values",0.985
same,normalized growth,"locus YHR142W, strain chs7, hits give low values",0.846 (active)
same,normalized growth,"locus YHR200W, strain rpn10, hits give low values",0.96
same,normalized growth,"locus YIL066C, strain RNR3, hits give low values",0.981
same,normalized growth,"locus YIL073C, strain SPO22, hits give low values",0.991
same,normalized growth,"locus YIL125W, strain kgd1, hits give low values",0.965
same,normalized growth,"locus YIR030C, strain dcg1, hits give low values",0.974
same,normalized growth,"locus YJL092W, strain hpr5, hits give low values",1
same,normalized growth,"locus YJL095W, strain BCK1 (second series), hits give low values",1.01
same,normalized growth,"locus YJL095W, strain BCK1, hits give low values",0.909 and 0.89
same,normalized growth,"locus YJL115W, strain asf1, hits give low values",1.01
same,normalized growth,"locus YJL129C, strain trk1, hits give low values",0.984
same,normalized growth,"locus YJL134W, strain LCB3, hits give low values",0.973
same,normalized growth,"locus YJL154C, strain vps35, hits give low values",1
same,normalized growth,"locus YJL164C, strain tpk1, hits give low values",0.973
same,normalized growth,"locus YJL166W, strain qcr8, hits give low values",0.996
same,normalized growth,"locus YJL168C, strain set2, hits give low values",0.983
same,normalized growth,"locus YJL187C, strain SWE1 (second series), hits give low values",0.961
same,normalized growth,"locus YJL187C, strain SWE1, hits give low values",1.01
same,normalized growth,"locus YJR043C, strain POL32, hits give low values",0.954
same,normalized growth,"locus YJR066W, strain TOR1, hits give low values",0.825 (active)

# Reference: PubChem BioAssay AID1159580 (chemical genetic matrix, 2015)
